In all, about 420,000 compounds went through this assay and about 50,000 (12%) were called active. Not shown: some 26% with an inconclusive outcome. The entries come from a sample that favours actives as a whole. Entries that show only a call come without a potency. Values without a mark were called inactive. Calls follow the shape of the dose curve; as a rule, active = well fitted inhibition curve with a large enough effect; inconclusive = small, poorly fitted or top-dose-only effect; inactive = flat fitted curve, though single readings scatter.

The values that follow come from PubChem BioAssay AID686979 (National Center for Advancing Translational Sciences (NCATS), 2013).
Potency is read from the fitted curve at half-maximal effect.

The test is described as follows: qHTS for Inhibitors of human tyrosyl-DNA phosphodiesterase 1 (TDP1): qHTS in cells in presence of CPT. Also: nearly all actives have a fitted effect of over 55% in size. As to conditions: chicken DT40 Tdp1-/-;hTDP1 cells + 20 nM CPT, ATP luminescence, 48 h; series mostly up to 46.2 µM. An outline of the steps:
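Chicken DT40 Tdp1-/- cells stably complemented with human TDP1 were seeded at 400 cells/well in medium containing 20 nM camptothecin, exposed to pin-transferred compounds, and grown at 37 °C for at least 48 hr. Viability was read as ATP luminescence.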
Background: Quantitative high-throughput screening tests each substance at several concentrations.
On to `COc1cc(NC(=O)C2=CC(c3ccco3)=NS(=O)(=O)N2C)cc(OC)c1OC`, for which the Potency result is “inactive”.

As for `O=C(COC(=O)c1cc(=O)[nH]c2ccccc12)NCc1cccc(Cl)c1`, the Potency result was “inactive”.

For `CC1CCCCC1NC(=O)COC(=O)Cc1ccc(Cl)cc1` (stereo not drawn), the Potency result is “inactive”.

Turning to `CCCCC(=O)NCc1ccc(F)cc1`, the Potency entry was “inactive”.

As to `Cc1ccc(S(=O)(=O)N/N=C\c2cc3c(cc2[N+](=O)[O-])OCO3)cc1`, the Potency was 10.3 µM (active).

Turning to `O=C(COC(=O)c1ccccc1O)NCc1ccco1`, the Potency result is “inactive”.

For `O=S(=O)(c1ccc(F)cc1)n1ccc(-c2cnc(-c3ccccc3)s2)n1`, the Potency result was “inactive”.

Turning to `CCCc1cc(=O)oc2c(C)c(OCC(=O)N3CCC(C(=O)O)CC3)ccc12`, the Potency result was “inactive”.

On to `Cc1cc(C)c(NC(=O)CN2CCOCCOCCOCCOCC2)c(C)c1`, for which the Potency result was “inactive”.

As for `CCOc1ccc(NC(=O)[C@H](C)NC(=O)C2CC(=O)N(c3ccc(OC)cc3)C2)cc1` (stereo partly drawn), the Potency entry was “inactive”.

As for `O=C(/C=C/c1ccccc1[N+](=O)[O-])OC1CCCCC1=O` (stereo not drawn), the Potency entry is “inactive”.

Turning to `Cc1cc2c(cc3c(SCc4nc(-c5ccccc5)oc4C)nnc(C)n32)o1`, the Potency was 16.4 µM (active).

As for `C=CCn1c(SCC(=O)NC)nnc1C12CC3CC(CC(C3)C1)C2`, the Potency result is “inactive”.

Turning to `CN(Cc1ccccc1)C(=O)COC(=O)c1ccccc1Nc1ccccc1`, the Potency entry is “inactive”.

For `CN(CCN1CCOCC1)Cc1nc(-c2ccc3c(c2)OCO3)no1`, the Potency result is “inactive”.

For the compound `COC(=O)c1sccc1NS(=O)(=O)c1ccc(F)cc1F`, the Potency result was “inactive”.

Take `COc1cc(=O)n2c(c1C(=O)NCc1ccco1)CCN(Cc1ccccc1)CC2`: the activity change, negative = growth inhibition is 13.5% [at 9.04 µM].

As to `CCc1ccc(C2C(C#N)=C(N)Oc3n[nH]c(CC(=O)OC)c32)cc1` (stereo not drawn), the Potency result was “inactive”.

Turning to `COC(=O)c1ccc(C(=O)OC)c(NC(=S)N2CCN(c3ccc(F)cc3)CC2)c1`, the Potency entry was “inactive”.

On to `O=C1CCC(C(=O)N2CCC(O)(c3ccccc3)CC2)CN1CCc1ccccc1` (stereo not drawn), for which the Potency result was “inactive”.

With `COc1ccc(N2CCN(C3=NS(=O)(=O)C(c4cccc(Br)c4)=C3C)CC2)cc1`, the Potency result is “inactive”.

Turning to `O=C(COc1ccccc1)Nc1cc2c3c(c1)CC(=O)N3CCC2`, the Potency entry was “inactive”.

With `O=C1NC(c2ccccc2)=NC1(Nc1ccccn1)C(F)(F)F` (stereo not drawn), the Potency result was “inactive”.

`Cc1ccc(CNC(=O)CC(NC(=O)c2ccccc2)c2ccccc2)cc1` (stereo not drawn): the Potency result was “inactive”.

With `NC(=O)C1CCCN(CC(=O)N2CCN(c3ccccc3)CC2)C1` (stereo not drawn), the Potency result was “inactive”.

As for `Cc1nn2c3cc(N4CCOCC4)ccc3nc2c2ccccc12`, the Potency result is “inactive”.

Regarding `COCCCNC(=O)CNC(=O)c1nn(-c2ccc(OC)cc2)c(=O)c2ccccc12`, the Potency entry is “inactive”.

Consider `COc1ccc(-c2nnc(SCC(=O)c3ccco3)n2-c2ccccc2)cc1`, for which the Potency result was “inactive”.

Regarding `CCCNC(=O)c1ccc(N2CCC3(CC2)CC(c2cccc(Br)c2)=NO3)c(NC(=O)c2ccco2)c1`, the Potency was 5.17 µM (active).

`Cc1ccccc1-c1ccc2c(c1)O[C@@H](CN(C)Cc1ccc(C(=O)O)cc1)[C@@H](C)CN([C@H](C)CO)S2(=O)=O`: the Potency result is “inactive”.

Turning to `C[C@H]1Cn2cnc(C(=O)N[C@H](C)c3ccccc3)c2C(=O)N1`, the Potency entry is “inactive”.

Consider `COC(=O)[C@@H]1C[C@@]2(O)[C@@H](O)[C@@H](O)[C@@H](O)C[C@H]2N1Cc1ccc(C)s1`, for which the Potency result is “inactive”.

For `Cc1cccnc1NC(=O)Cn1c(=O)oc2ccccc21`, the Potency result was “inactive”.

On to `O=C1C(=O)N(c2ccccc2)C(c2ccccc2)C1c1ccccc1` (stereo not drawn), for which the Potency result was “inactive”.

For `CCc1nnc(NS(=O)(=O)c2ccc(N=Cc3c(C)[nH]n(-c4ccc(C)cc4)c3=O)cc2)s1`, the Potency was 11.6 µM (active).

As for `COc1ccc(C2NC(=O)N(C)C3=C2C(=O)N(c2ccc(C(=O)O)cc2)C3)cc1` (stereo not drawn), the Potency result was “inactive”.

Consider `COc1cn(CC(=O)Nc2cccc(C)c2C)c(CN2CCCCC2)cc1=O`, for which the Potency result is “inactive”.

`CC(C)CCn1cnc2c1c(=O)n(CC(=O)NC(N)=O)c(=O)n2Cc1ccccc1`: the Potency entry is “inactive”.

Consider `O=[N+]([O-])c1cc(S(=O)(=O)Nc2cccc(Cl)c2)ccc1N=Nc1c(O)[nH]c2ccccc12`, for which the Potency was 20.6 µM (active).

`CCC(Cc1ccccc1)NC(=O)C1CCCCC1` (stereo not drawn): the Potency result was “inactive”.

As for `Cn1ncc([N+](=O)[O-])c1C(=O)Nc1cc(Cl)ccc1Cl`, the Potency entry was “inactive”.

Regarding `COc1ccc(NC(C)=O)cc1NC(=O)CN1CCN(c2ccccn2)CC1`, the Potency entry is “inactive”.

For the compound `CC(=O)Nc1cccc(OCC(=O)/C=C2\N(C)c3ccccc3C2(C)C)c1`, the Potency was 6.51 µM (active).

On to `O=C(Nc1ccccc1)Nc1nc2ccccc2s1`, for which the Potency result was “inactive”.

In the case of `Cc1ccnc(NC(=O)CNC(=O)c2ccccc2)c1`, the Potency result is “inactive”.

For `Cc1ccc(-c2csc(NC(=O)C3=COCCO3)n2)cc1C`, the Potency was 13 µM (active).

Take `O=C(CNC(=O)c1cccs1)N/N=C/c1cccc(Br)c1`: the Potency result is “inactive”.

Regarding `O=C(NCc1ccc(Cl)cc1)c1ccc2c(c1)nnn2C1CCCC1`, the Potency entry is “inactive”.

Turning to `CCOc1ccc(-c2cc(C(=O)N/N=C/c3ccc(O)cc3)c3ccccc3n2)cc1`, the Potency is 1.84 µM (active).

As for `Cc1csc(NC(=O)CSc2nc(=O)n(CCCN(C)C)c3c2CCC3)n1`, the Potency result was “inactive”.

As to `COc1ccc(-c2cc(-c3ccc(F)cc3)nc3c2COc2ccccc2-3)cc1`, the Potency entry was “inactive”.

As to `Cc1ccc(-c2nc3ccc(Cl)cn3c2Cc2ccccc2)cc1`, the Potency is 20.6 µM (active).

As for `COc1ccc(N2CCN(C(=O)c3c(C)oc4nc(C)nc(N5CCCC5)c34)CC2)cc1`, the Potency entry was “inactive”.

Take `COc1ccccc1NC(=O)/C=C/C(N)=O`: the Potency was 2.06 µM (active).

Consider `O=Cc1c(NCCc2cccc(F)c2)c2ccccc2[nH]c1=O`, for which the Potency result was “inactive”.

With `OC[C@@H]1CN(Cc2ccc(-c3ccccc3)cc2)C[C@H](n2cnc3c(NC4CCCC4)ncnc32)O1`, the Potency was 1.03 µM (active).

For `COc1ccc(OCC(=O)Nc2nnc(-c3ccco3)s2)cc1`, the Potency result was “inactive”.

With `Cc1ccc(N2CC(NC(=O)Cc3cccs3)CC2=O)cc1` (stereo not drawn), the Potency entry is “inactive”.

For the compound `CCCN(c1ccc(C)cc1)c1nc(=O)c2cccnc2s1`, the Potency result is “inactive”.

As for `COc1ccc(NC(=O)CSc2nnc(Cc3ccccc3)c(=O)n2N)cc1`, the Potency entry was “inactive”.

Take `O=C(NCC(=O)N(c1ccccc1)C(C(=O)NCC1CCCO1)c1ccccc1)c1cccs1` (stereo not drawn): the Potency result is “inactive”.

Regarding `COc1cc(/C=C/CNC[C@H]2O[C@@H](n3cnc(C(N)=O)n3)[C@H](O)[C@@H]2O)ccc1O`, the Potency result was “inactive”.

Consider `COc1cc(CCC(=O)Nc2ccncc2Cl)cc(OC)c1OC`, for which the Potency entry is “inactive”.

Turning to `O=C(c1ccc2c(c1)N(Cc1ccccc1)C(=O)c1ccccc1S2(=O)=O)N1CCCC1`, the Potency is 11.6 µM (active).

Take `Cc1ccc(C(C)C)c(OCCSc2nc3ccccc3n2CC(=O)O)c1`: the Potency result was “inactive”.

Turning to `Cc1cc(C(=O)CSc2nc(N)cc(=O)[nH]2)c(C)n1-c1cccc(F)c1`, the Potency is 7.31 µM (active).

Take `CN(/N=C/c1ccccc1)C(=S)c1ccccc1`: the Potency result was “inactive”.

Consider `C[C@]12C=CC(=O)C=C1CC[C@@H]1[C@@H]2C(=O)C[C@@]2(C)[C@H]1CC[C@]2(O)C(=O)CO`, for which the Potency result is “inactive”.

Consider `O=C(c1ccco1)N1CCN(CCOc2ccccc2)CC1`, for which the Potency entry was “inactive”.

On to `Cc1cc(C(=O)NCCc2ccc(Cl)cc2)n(-c2ccccc2)n1`, for which the Potency is 20.6 µM (active).

With `CCc1ccc(CN(C)C(C)C(=O)Nc2ccc(S(=O)(=O)N3CCCC3)cc2)cc1` (stereo not drawn), the Potency was 18.4 µM (active).

`CC(OC(=O)CCC(=O)c1ccccc1)C(=O)Nc1ccc(F)cc1` (stereo not drawn): the Potency entry is “inactive”.

With `O=C(N[C@@H]1C/C=C\C[C@@H](CC(=O)N(CCO)Cc2ccccc2)C(=O)N[C@H](Cc2ccccc2)COC1=O)OCC1c2ccccc2-c2ccccc21`, the Potency was 8.2 µM (active).

As for `C#CCOCCOCCOCCNc1nc(N2CCN(C(=O)[C@H](CCCN=C(N)N)n3cc(C(N)[C@@H](C)CC)nn3)CC2)nc(N2CCN(C(=O)[C@H](CO)n3cc([C@@H](N)C(C)C)nn3)CC2)n1` (stereo partly drawn), the Potency entry is “inactive”.

Turning to `O=C(CSc1nc2ccccc2c(=O)n1CCCO)NC1CC1`, the Potency result is “inactive”.

Consider `COc1ccc(C(=O)NNc2cc(C)nc(NNC(=O)c3ccc(OC)cc3)n2)cc1`, for which the Potency result was “inactive”.

As for `COc1ccc(S(=O)(=O)N2CCN(c3cnccn3)CC2)cc1`, the Potency result is “inactive”.

`CC1=C(C(=O)OCc2ccccc2)C(c2ccco2)n2ncnc2N1` (stereo not drawn): the Potency is 23.1 µM (active).

As for `Cc1cc(C)cc(-c2nnc(SCC(=O)NC3CC3)o2)c1`, the Potency entry was “inactive”.

With `CSCCC(C(=O)NC1=NCCS1)N1C(=O)c2ccccc2C1=O` (stereo not drawn), the Potency entry is “inactive”.

For `COc1ccc(CNC(=O)CC2Oc3ccc(C)cc3NC2=O)cc1` (stereo not drawn), the Potency entry is “inactive”.

On to `COc1ccc(-c2ccc(CN3C(CC(C)C)C(=O)N(Cc4cn(CC5CCCCC5)nn4)CCS3(=O)=O)cc2)cn1` (stereo not drawn), for which the Potency was 20.6 µM (active).

For the compound `N#Cc1ccc(CN2CCCC3(CCN(C(=O)c4ccco4)CC3)C2)cc1`, the Potency result was “inactive”.

Regarding `Cc1ccc2[nH]c3c(=O)n(CC(=O)NCCc4ccc(Cl)cc4)ncc3c2c1`, the Potency result was “inactive”.

Consider `Cc1ccc(N2CCN(C(=O)CCc3c(C)nc4c(c3C)c(=O)n(C)c(=O)n4C)CC2)c(C)c1`, for which the Potency result was “inactive”.

`Cc1cccc(CSc2ccc(-c3cccs3)nn2)c1`: the Potency entry was “inactive”.

With `CCCCCCc1cc2cc(-c3nnc(-c4ccccc4)o3)c(=O)oc2cc1O`, the Potency is 14.6 µM (active).

With `O=C(C[n+]1cc(Br)cc2ccccc21)c1ccc(F)cc1`, the Potency is 14.1 µM (active).

Take `O=C(CN1CCC(O)(c2cccc(C(F)(F)F)c2)CC1)NCCc1ccccc1`: the Potency result was “inactive”.

As to `O=C(c1cccc([N+](=O)[O-])c1)N1CCN(Cc2ccccc2)CC1`, the Potency result is “inactive”.

For the compound `CC(Nc1ccc([N+](=O)[O-])cc1[N+](=O)[O-])c1ccccc1` (stereo not drawn), the Potency result was “inactive”.

In the case of `Fc1ccc(NC(=S)N2CCc3[nH]c4ccccc4c3C2)cc1`, the Potency entry was “inactive”.

For `CC(=O)Nc1cccc([N+](=O)[O-])c1`, the Potency result is “inactive”.

Take `Cc1ccc(C)c(NC(=S)NNC(=S)Nc2ccc(C(C)C)cc2)c1`: the Potency result was “inactive”.

As to `Cn1c(N)c(C(=O)COC(=O)COc2ccc(Cl)cc2)c(=O)n(C)c1=O`, the Potency result was “inactive”.

As to `COc1ccc(C)cc1S(=O)(=O)NC1CCCCC1`, the Potency result is “inactive”.

Regarding `Cc1cc(C)c2cc(CN(Cc3nnnn3Cc3ccc(F)cc3)C3CCCC3)c(=O)[nH]c2c1`, the Potency was 14.6 µM (active).

Regarding `Cn1nc(-c2ccccc2)c(CO)c1Sc1ccccc1`, the Potency result is “inactive”.

As to `COc1cccc(/C=N/Nc2cc(C)nc(-c3ccccc3O)n2)c1O`, the Potency was 18.4 µM (active).

As to `O=C(O)C(c1ccccc1)N1C(=O)/C(=C\c2ccc(-c3cccc(Cl)c3)o2)SC1=S` (stereo not drawn), the Potency entry is “inactive”.

As to `CCN(CC)CCCC(C)n1c2nc(=O)[nH]c(=O)c-2nc2cc(Cl)ccc21` (stereo not drawn), the Potency is 8.2 µM (active).

With `COc1cccc(NC(=O)NCCN2CCCCC2)c1`, the Potency result was “inactive”.

For the compound `CSc1ccc(S(=O)(=O)NCC(=O)OCC(=O)NC2(C#N)CCCCC2)cc1[N+](=O)[O-]`, the Potency entry is “inactive”.
